# Most compounds without a hit are left out; they make up all but 4.5% or so of the library.
# HDAC3 inh: human HDAC3 inhibition; inhibition, % at 8.3 µM; AID 2718; hit rate 0.15% among 320,000; O15379; recombinant HDAC3, fluorogenic peptide/trypsin coupled, fluorescence; in the data active = inhibition above about 26%, passing the limit was not always enough; inconclusive = no clear call, values can overlap the other calls
# Rtt109 HAT inh: C. albicans Rtt109 histone acetyltransferase inhibition. inhibition, % at 34.9 µM. purified Rtt109/Vps75, ThioGlo CoA-SH fluorescence, 4 h. AID 540336. hit rate 0.16% among 330,000. Q5AAJ8;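 active = inhibition of at least 50% in every replicate; inconclusive = best replicate reaches 50% inhibition but some replicates fall short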
# ALR inh: blocks human ALR sulfhydryl oxidase activity | P55789 | purified ALR, DTT oxidation, H2O2 HRP-luminol luminescence | inhibition, % (test concentration not listed) | hit rate 3.8% among 290,000;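 active = mean replicate inhibition above about 79%, with every replicate also reaching it, limit read from the data; inconclusive = only one of the two criteria met; inactive = mean below limit and not every replicate reaching it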
# Target sequence (P55789 whole entry, looked up): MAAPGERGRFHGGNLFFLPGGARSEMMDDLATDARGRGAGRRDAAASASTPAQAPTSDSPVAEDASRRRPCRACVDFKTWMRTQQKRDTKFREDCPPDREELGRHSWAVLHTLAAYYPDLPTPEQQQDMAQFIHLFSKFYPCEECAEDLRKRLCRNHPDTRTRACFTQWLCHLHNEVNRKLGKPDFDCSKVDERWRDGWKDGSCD
# Efflux pump inh: inhibitors of Candida antifungal efflux pumps expressed in yeast; S. cerevisiae Candida pump triplex, Nile Red efflux; inhibition, % at 10 µM; hit rate 0.44% among 330,000; AID 485275;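 active = plate passing quality check with inhibition over a set limit, or well fluorescence over plate mean plus 4 SD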;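 note: Nile Red retained in pooled yeast measured as flow cytometry median fluorescence; higher means more Nile Red kept so more efflux inhibition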
# GRK2 aptamer HTS: inhibitors of human GRK2 displacing RNA aptamer. bead flow cytometry, FAM-aptamer displacement from GRK2. inhibition of aptamer binding, % at 10 µM. P25098. hit rate 0.59% among 330,000. AID 488847;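 active = inhibition of aptamer binding above 40%, roughly 3 SD of noise, on plates passing a quality check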;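 note: median bead fluorescence of bound FAM aptamer so fluorescent compounds give negative values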
# Rce1 inhib: inhibitors of yeast Ras-converting enzyme. yeast membranes, quenched prenylated peptide cleavage fluorescence. Q03530. hit rate 0.27% among 290,000. calls only;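 active = fall in fluorescence gain of 50% or more versus controls, with final raw signal at or below 3038400; inconclusive = same 50% fall but final raw signal above 3038400; inactive = fall in fluorescence gain under 50%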
# Target sequence (Q03530 whole entry, looked up): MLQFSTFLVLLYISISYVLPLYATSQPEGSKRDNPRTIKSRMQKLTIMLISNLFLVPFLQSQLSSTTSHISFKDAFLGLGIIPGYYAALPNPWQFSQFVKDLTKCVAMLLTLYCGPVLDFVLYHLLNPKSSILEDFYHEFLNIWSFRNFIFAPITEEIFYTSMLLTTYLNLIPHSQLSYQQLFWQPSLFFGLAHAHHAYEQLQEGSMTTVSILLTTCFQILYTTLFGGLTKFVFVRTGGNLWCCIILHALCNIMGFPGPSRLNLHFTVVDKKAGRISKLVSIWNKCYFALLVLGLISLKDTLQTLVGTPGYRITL
# GRK2 CP1: confirmation of human GRK2 inhibitors displacing RNA aptamer; shares compounds with GRK2 aptamer HTS; bead-bound GRK2, FAM-aptamer displacement, flow cytometry; aptamer displacement, % at 10 µM; hit rate 4% among 2,000;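 active = aptamer displacement above 40%, near three times the noise of non-fluorescent compounds, on plates passing quality checks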;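 note: negative values mostly reflect intrinsic compound fluorescence rather than true enhancement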
# FAM quench CP1: counter-screen for GRK2 aptamer inhibitors: fluorescent aptamer quenchers. shares compounds with GRK2 aptamer HTS. Carboxyfluorescein RNA aptamer on beads, flow cytometry quenching; stronger effect = lower value. fluorescence response (% of DMSO), % at 10 µM. 2,000 tested, under 10 active;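 active = compounds that quench the bead-bound fluorescent RNA probe, cutting fluorescence to under half of the solvent control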;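 note: counterscreen run without GRK2 so only probe quenching by compound is measured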
# GRK2 confirm 2: human GRK2 inhibition confirmation, cherry pick 2; shares compounds with GRK2 aptamer HTS; bead-bound GRK2, FAM-aptamer displacement, flow cytometry; inhibition of aptamer binding, % at 10 µM; 360 tested, under 10 active; AID 504782;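 active = inhibition of aptamer binding above 40%, about triple the noise seen with nonglowing compounds, on plates passing quality control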;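 note: negative values mostly come from compounds that fluoresce themselves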
# FAM quench CP2: counter-screen for GRK2 binding hits: quenchers of fluorescent RNA aptamer; fluorescence response vs DMSO, % at 10 µM; 360 tested, under 10 active; carboxyfluorescein RNA aptamer beads, flow cytometry quenching; stronger effect = lower value; shares compounds with GRK2 aptamer HTS; AID 588494;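 active = response vs DMSO under 50%, meaning signal dropped by over half, treated as fluorescence quencher; inconclusive = no clear call, values can overlap the other calls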;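 note: labelled aptamer on streptavidin beads without GRK2 as a quench counter-screen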
# A number is an active result; - = inactive; ? = inconclusive; . = no result shown; + = active, no number.
SMILES,HDAC3 inh,Rtt109 HAT inh,ALR inh,Efflux pump inh,GRK2 aptamer HTS,Rce1 inhib,GRK2 CP1,FAM quench CP1,others
F[B-](F)(F)COc1ccccc1,.,-,.,.,.,.,.,.,
COc1ccc(C=CC(=O)c2ccc([N+](=O)[O-])cc2)cc1,.,-,.,.,.,.,.,.,
COc1ccc(NC(=O)C2CSC(C)(C)N2C=O)cc1 (centres undefined),-,-,.,-,75,-,-,-,
COc1ccc(OC)c(C2Nc3c(Cl)ccc(C(=O)O)c3C3C=CCC32)c1 (centres undefined),-,-,-,-,-,-,.,.,
CCn1c(=O)c2ccccc2n(Cc2cccc([N+](=O)[O-])c2)c1=O,-,-,.,-,-,-,.,.,
Cc1ccc(OCCNc2ccc(C(F)(F)F)cc2[N+](=O)[O-])cc1,-,-,-,-,-,-,.,.,
CCOc1ccc(CC(=O)NCc2ccc3c(c2)cc(C)n3C)cc1,-,-,.,-,-,-,-,-,
O=C(NC1CCOc2ccccc21)c1ccc(Cl)nc1 (centres undefined),-,-,-,-,-,-,.,.,
Cc1ccc(SCC(=O)NCCN2C(=O)CSC2=O)c(C)c1,-,-,-,-,-,-,.,.,
Cc1onc(C(=O)NCc2ccccn2)c1[N+](=O)[O-],-,.,-,-,-,-,.,.,
C(=N\N(c1ccccc1)c1ccccc1)/c1ccc2c(c1)OCO2,-,-,-,-,-,-,.,.,
CC(C)(C)c1ccc(/C=C2\CCn3c2nc2cc(C(=O)O)ccc2c3=O)cc1,-,-,.,-,-,-,.,.,
CCCCCC(=O)Nc1ccc(N2CCOCC2)c(S(=O)(=O)Nc2ccc(OC)cc2)c1,-,-,-,-,82.0,-,-,-,
C/C=C/C(=O)N1CC2(CC(c3cccc(NC(=O)CC)c3)=NO2)C[C@H]1C(N)=O (some centres undefined),-,-,-,-,-,-,.,.,
CC(C)c1ccc(N2C(=O)CC(NNC(=O)c3cccnc3)C2=O)cc1 (centres undefined),-,-,-,-,98,-,-,-,
N=c1oc2cc(O)ccc2cc1C(=O)Nc1nc2ccccc2s1,-,-,-,-,-,+,-,-,
COCCNC(=O)c1c(N)n(-c2ccccc2)c2nc3ccccc3nc12,-,-,-,-,-,-,-,-,
CNC(C)C(=O)NC(C(=O)N1CCCC1C(=O)NNc1ccccc1)C(C)C (centres undefined),-,-,-,-,67.0,.,-,-,
CCCCCCSc1ccc([C@@H]2[C@H]3C(=O)N(CC)C(=O)[C@H]3[C@]3(C(=O)OC)CCCCN23)cc1OC,-,-,-,-,-,.,.,.,
Cc1ccc(S(=O)(=O)Nc2cccc(C(=O)N3CCC(C(N)=O)CC3)c2)cc1,.,-,.,-,61.0,.,-,-,
CCCCNC(=O)N1c2ccccc2CC1C (centres undefined),-,-,-,-,-,-,.,.,
COCCCNC(=O)NC(=O)c1ccccc1,-,-,-,-,76.0,-,.,.,GRK2 confirm 2=-;FAM quench CP2=-
O=C(O)c1cc(-n2[nH]c(=O)c3ccccc3c2=O)ccc1Cl,-,-,-,-,-,-,.,.,
O=C(/C=C/c1ccc(F)cc1)N1CCc2ccccc2C1,-,-,.,-,-,.,.,.,
Cc1sc2nc(SCC(=O)NCc3cccs3)[nH]c(=O)c2c1C,-,-,.,-,-,-,.,.,
SMILES,HDAC3 inh,Rtt109 HAT inh,ALR inh,Efflux pump inh,GRK2 aptamer HTS,Rce1 inhib,GRK2 CP1,FAM quench CP1,others
Oc1ccc(/C=N/Nc2nccnc2Cl)c(O)c1,-,-,-,-,-,-,.,.,
CC(C(=O)O)n1c2ccccc2c2cnn(C)c(=O)c21 (centres undefined),-,-,-,-,95,-,-,-,
CCn1c(=O)c2cc(C(=O)NCCC(C)C)sc2c2ccccc21,-,-,-,-,51,-,.,-,
Cc1ccc(C)c(N(CC(=O)NC(C)C)C(=O)CCC(=O)Nc2ccccn2)c1,-,-,-,-,-,-,.,.,
O=C(CCS(=O)(=O)c1ccc2c(c1)NC(=O)CS2)NCCc1ccccc1,-,.,-,-,-,-,.,.,GRK2 confirm 2=-;FAM quench CP2=-
O=C(COC(=O)/C=C/c1cccc(F)c1)Nc1ncccn1,-,-,-,-,45.0,-,-,-,
COc1ccc(CCNC(=O)[C@H](C)NC(=O)N2CCn3c2nc2ccccc23)cc1OC,-,-,-,-,-,-,.,.,
CC(=O)Oc1ccc([N+](=O)[O-])cc1N1C(=O)c2ccccc2C1=O,-,-,-,-,100,-,.,.,GRK2 confirm 2=-;FAM quench CP2=-
CN(C)S(=O)(=O)c1cccc(COC(=O)CN2C(=O)NC3(CCCC3)C2=O)c1,-,-,-,-,-,-,.,.,
O=C(O)[C@H](Cc1ccccc1)NC(=O)N1CCN(c2cccc(C(F)(F)F)c2)CC1,-,-,-,-,-,-,.,.,
CCCN1C(=O)C(=O)N(CC(=O)c2cc(C)n(C3CC3)c2C)C1=O,-,-,.,-,-,.,.,.,
Cc1c(NC(=O)NC(C)N2C(=O)C3C4C=CC(C4)C3C2=O)c(=O)n(-c2ccccc2)n1C (centres undefined),-,-,-,-,81,-,-,-,
CN(C(=O)COC(=O)c1cccnc1Nc1cccc(C(F)(F)F)c1)C1CCS(=O)(=O)C1 (centres undefined),-,-,-,-,-,-,-,-,
CCOc1ccc(N2C(=O)CN(C)C2=S)cc1,-,-,-,-,-,-,.,.,
Cc1cccc(Cn2c(=O)oc3ccc(C)cc32)c1,-,-,-,-,68,-,-,-,
CC(C)(C)c1cc(C2=CSC3=NCCN23)cc(C(C)(C)C)c1O,-,-,.,-,-,-,.,.,
COc1ccc(/C=C2\CCn3c2nc2cc(C(=O)O)ccc2c3=O)cc1,-,-,.,-,41,-,.,.,GRK2 confirm 2=-;FAM quench CP2=-
Cc1cccc(NC(=O)C(=O)N/N=C/c2ccncc2)c1,-,.,-,-,-,-,.,.,
CN(c1ccccc1)S(=O)(=O)c1ccc(Cl)c(C(=O)OCC(=O)c2c(N)n(C)c(=O)n(C)c2=O)c1,.,-,.,.,.,.,.,.,
O=S(=O)(c1cccc(Cl)c1Cl)N1CCCCC1,-,-,-,-,82,-,-,-,
Cc1ccc2cc(CN(C(=O)c3ccco3)c3ccccc3C)c(=O)[nH]c2c1,-,-,-,-,76,-,-,-,
CC(=O)NCCC(=O)Nc1nc2c(ccc3ccccc32)s1,-,-,-,-,-,-,.,.,GRK2 confirm 2=-;FAM quench CP2=-

# Screening results as filed in PubChem.
